Data: PubChem BioAssay (EPA / NIEHS)
Results filed as inconclusive are left out. The source made the active and inactive calls. Rule for the calls: active = hit-call score of the fitted dose curve at least 0.9, where 1 is the maximum; inconclusive = response in the unintended direction; inactive = score below 0.9.

Test: ACEA_AR_agonist_AUC_viability: ACEA Biosciences xCELLigence Real-Time Cell Analysis on Androgen Receptor Agonism for Viability (AID 2283775);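 for AC50: viability read 80 hours after compound addition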
Protocol: ACEA_AR_agonist is a cell-based, single-readout assay that uses 22Rv1, a human prostate cancer cell line, with measurements taken at 80 hours after chemical dosing in a 384-well plate, although TO5 and TO6 (mc0.srcf) used a 96-well plate. Differences in plate size can be ignored given data normalization.ACEA_AR_80hr is one of two assay component(s) measured or calculated from the ACEA_AR assay. It is designed to make measurements of real-time cell-growth kinetics, a form of growth reporter, as detected with electrical impedance signals by Real-Time Cell Electrode Sensor (RT-CES) technology.Data from the assay component ACEA_AR_AUC_viability was analyzed in the positive analysis fitting direction relative to DMSO as the negative control and baseline of activity. Using a type of growth reporter, loss-of-signal activity can be used to understand changes in the viability. Furthermore, this assay endpoint can be referred to as a secondary readout, because this assay has produced multiple assay endpoints where this one serves a viability function. To generalize the intended target to other relatable targets, this assay endpoint is annotated to the cell cycle intended target family, where the subfamily is cytotoxicity.
The xCELLigence system Multi-E-Plate stations were used to measure the time-dependent response to chemicals. Each compound was tested in an eight-point, 1:4 serial dilution series starting at a maximum final concentration of 100 uM. A maximum starting concentration of 0.5% DMSO was present in the 100 uM chemical samples and was diluted along with the test article dilution series. The screen was performed in biological duplicate using two separate, 96-well, E-Plates 96 for each dilution series (n = 2). Positive controls (MG132 and testosterone) and a negative control (assay media) were tested in quadruplicate on each testing plate. Then, 0.5% and 0.125% DMSO were tested in duplicates in each plate to serve as solvent controls for the 2 highest concentrations of testing compounds: 100 uM and 25 uM. Reference compounds were tested with 8 concentrations with 1:5 serial dilutions. All screening was carried out by ACEA Biosciences, Inc. (San Diego, CA). 22Rv1 cells purchased from ATCC were maintained in media supplemented with 10% fetal bovine serum (FBS). Before screening, 22Rv1 cells were preconditioned in assay medium. Cells were then detached and seeded in E-Plates 96 in assay medium. After overnight monitoring of growth once every hour, compounds were added to […] cells and remained in the medium until the end of the experiment. Cellular responses were then recorded once every 5 min for the first 5 h, and once every hour for an additional 100 h.

SMILES	AC50	outcome
O=C(O)Cc1cc(I)c(Oc2ccc(O)c(I)c2)c(I)c1	22 µM (active)	
OCCO		inactive
O=C(O)Cn1c(=O)n(Cc2ccc(Br)cc2F)c(=O)c2ccc(Cl)cc21		inactive
CCCCCCCCCCCO	90.2 µM (active)	
O=c1[nH]sc2ccccc12	14.1 µM (active)	
CCCCCc1ccc(N)cc1	50 µM (active)	
O=C(OCCCCCCOC(=O)c1ccccc1)c1ccccc1	74 µM (active)	
CN(C)C(=O)C1(N2CCCCC2)CCN(CC[C@@]2(c3ccc(Cl)c(Cl)c3)CN(C(=O)c3ccccc3)CCO2)CC1	10.5 µM (active)	
CN1C(=O)N(c2ccccc2Br)Cc2cnc(Nc3ccc4c(c3)OCC(CO)O4)nc21 (stereo not given)	20.5 µM (active)	
CCCOC(=O)c1cc(O)c(O)c(O)c1	50 µM (active)	
CC(C)(c1cc(Br)c(O)c(Br)c1)c1cc(Br)c(O)c(Br)c1	25 µM (active)	
O=C1CCC(C2CCCCC2)CC1	50 µM (active)	
Cc1cc2c(cc1C(F)(F)F)N(C(=O)Nc1ccc(Oc3cccnc3C)nc1)CC2	17.1 µM (active)	
CCCCOC(=O)c1ccc(O)cc1	69.5 µM (active)	
Oc1ccccc1		inactive
O=CCCCC=O	35.2 µM (active)	
Clc1ccccc1C(c1ccccc1)(c1ccccc1)n1ccnc1	16.9 µM (active)	
CN(C[C@@H](CC[N+]12CCC(C3CCCCC3)(CC1)CC2)c1ccc(Cl)c(Cl)c1)C(=O)c1cc(C(F)(F)F)cc(C(F)(F)F)c1	5.81 µM (active)	
NCc1cccc(C2CCN(C(=O)c3ccc(C#Cc4ccccc4F)o3)CC2)c1	21.2 µM (active)	
CCCC(=O)OCCC(C)C		inactive

SMILES	AC50	outcome
CCO[Si](CCCNC(N)=O)(OCC)OCC		inactive
CC(C)(O)c1ccc(CNC(=O)c2cccnc2Oc2ccc3nonc3c2)cc1		inactive
O=C1O[C@H]([C@@H](O)CO)C(O)=C1O		inactive
OC12N=C(c3ccccc3)SC1Cc1cc(Cl)ccc12 (stereo not given)	83.3 µM (active)	
CC[C@@H]1C[C@H](N(Cc2cc(C(F)(F)F)cc(C(F)(F)F)c2)C(C)=O)c2cc(C(F)(F)F)ccc2N1C(=O)OC(C)C		inactive
CCCCCCCCCCCCO		inactive
CCCCCCCCCC(=O)O		inactive
NC(=O)c1nc(-c2cccc(-c3cc(F)ccc3OCC(F)(F)C(F)(F)F)c2)n[nH]1	24.6 µM (active)	
Cc1ccc(C(C)C)cc1		inactive
CCN(Cc1cccnc1)C(=O)c1cccc(Cl)c1[C@]1(C)C(=O)N(Cc2ccc(OC)cc2OC)c2ccc(Cl)cc21	23.8 µM (active)	
O=C1c2ccccc2C(=O)N1CCc1noc(-c2ccc(CN3CCCCCC3)s2)n1	13.2 µM (active)	
CCCCCCCCOC(=O)c1cc(O)c(O)c(O)c1	35.3 µM (active)	
CN1C(=O)CC[C@H]1c1cccnc1		inactive
Cc1cc(F)ccc1-c1cc(N2CC[C@@H](O)[C@H]2CO)ncc1N(C)C(=O)C(C)(C)c1cc(C(F)(F)F)cc(C(F)(F)F)c1	8.51 µM (active)	
Clc1cc(Cl)c2c(c1)N=C1CCCCCN1C2		inactive
CN(C)c1ccc(C(=C2C=CC(=[N+](C)C)C=C2)c2ccc(N(C)C)cc2)cc1	0.281 µM (active)	
CC(=O)N1CCN(c2ccc(OC[C@H]3CO[C@](Cn4ccnc4)(c4ccc(Cl)cc4Cl)O3)cc2)CC1	29.2 µM (active)	
CCCCOC(=O)CC(CC(=O)OCCCC)(OC(C)=O)C(=O)OCCCC		inactive
CC/C(=C(/CC)c1ccc(O)cc1)c1ccc(O)cc1	21.3 µM (active)	
Cc1ncc(CO)c(CO)c1O		inactive
